According to the supplement of paper PMC8975748:
Where a name gives a salt, the structure may show the parent alone.

test system: Saccharomyces cerevisiae BY4741 SeMeCo community; assay: z-score of subpopulation abundance vs DMSO median, subpopulation auxotrophic for U; higher = larger share of this subpopulation than in DMSO controls; settings: 10 µM; 24 h; SM minimal medium; subpopulation (auxotrophy): U
Experimental: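 Fluorescent four-plasmid SeMeCo (self-establishing metabolically cooperating S. cerevisiae BY4741 community; plasmids pH-mRuby2, pL-mWasabi, pU-eCFP, pM-TagRFP657) was grown 24 h in minimal SM medium with each Selleck FDA-approved drug at 10 µM in 384-well plates. Cells were fixed and imaged by high-content confocal microscopy. For each auxotrophic subpopulation (and the prototroph), a z-score gives the deviation from the DMSO vehicle-control population median.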

SMILES | z-score of subpopulation abundance
CC(C)=CCOc1c2occc2cc2ccc(=O)oc12 [Imperatorin] | 0.23
CCCN1C[C@H](CSC)C[C@@H]2c3cccc4[nH]cc(c34)C[C@H]21 [Pergolide Mesylate] | -0.62
CN1C(=O)COc2c(C(=O)NC3CN4CCC3CC4)cc(Cl)cc21 (stereo not given) [Azasetron HCl] | 0.36
CCOC(=O)Nc1ccc(NCc2ccc(F)cc2)cc1N [Retigabine] | -0.91
CN(C)[C@@H]1C(=O)C(C(N)=O)=C(O)[C@@]2(O)C(=O)C3=C(O)c4c(O)cccc4[C@@](C)(O)[C@H]3C[C@@H]12 [Tetracycline HCl] | 0.13
Cc1cc(C(C#N)c2ccc(Cl)cc2)c(Cl)cc1NC(=O)c1cc(I)cc(I)c1O (stereo not given) [Closantel] | -0.26
NCC(O)c1ccc(O)cc1 (racemic) [(+,-)-Octopamine HCl] | 0.08
CCOC(=O)Nc1ccc(NCc2ccc(F)cc2)cc1N [Retigabine 2HCl] | -0.66
CCCCCCCCCCCCCCCC[n+]1ccccc1 [Cetylpyridinium Chloride] | 1.27
C[N+](C)(C)CCCCCCCCCC[N+](C)(C)C [Decamethonium Bromide] | 0.01
CN(C)[C@@H]1C(=O)C(C(N)=O)=C(O)[C@@]2(O)C(=O)C3=C(O)c4c(O)cccc4[C@@](C)(O)[C@H]3[C@H](O)[C@@H]12 [Oxytetracycline Dihydrate] | 0.11
CN(C)C(=O)Oc1cccc([N+](C)(C)C)c1 [Neostigmine Bromide] | -0.26
CN(C)[C@@H]1C(=O)C(C(N)=O)=C(O)[C@@]2(O)C(=O)C3=C(O)c4c(O)cccc4[C@@](C)(O)[C@H]3[C@H](O)[C@@H]12 [Oxytetracycline (Terramycin)] | 0.03
N#Cc1nn(-c2c(Cl)cc(C(F)(F)F)cc2Cl)c(N)c1[S+]([O-])C(F)(F)F (stereo not given) [Fipronil] | -0.36
CN1c2ccccc2C(NCCCCCCC(=O)O)c2ccc(Cl)cc2S1(=O)=O (stereo not given) [Tianeptine sodium] | -0.4
CN(C)[C@@H]1C(=O)C(C(N)=O)=C(O)[C@@]2(O)C(=O)C3=C(O)c4c(O)ccc(Cl)c4[C@@](C)(O)[C@H]3C[C@@H]12 [Chlortetracycline HCl] | 0.25
CCN1CC2(OC(=O)c3ccccc3NC(C)=O)CCC(OC)C34C1C(CC23)C1(O)CC(OC)C2CC4C1(O)C2OC (stereo not given) [Lappaconitine] | -0.25
CC[C@@]1(O)C(=O)OCc2c1cc1n(c2=O)Cc2cc3ccccc3nc2-1 [Camptothecin] | -0.45
CN1[C@@H]2CC[C@H]1C[C@@H](OC(=O)C(CO)c1ccccc1)C2 (stereo not given in full) [Atropine sulfate monohydrate] | 0.96
C[CH2][Hg][S]c1ccccc1C(=O)[O-].[Na+] [Thimerosal] | -3.69

SMILES | z-score of subpopulation abundance
CN[C@@H]1[C@@H](O)[C@@H](O[C@@H]2[C@@H](O)[C@H](O[C@H]3O[C@H]([C@@H](C)O)[C@@H](O)[C@H](O)[C@H]3N)[C@@H](N)C[C@H]2N)OC[C@]1(C)O [Geneticin (G418 Sulfate)] | -0.18
C[C@H]1O[C@H](O[C@H]2[C@H](O)[C@@H](O)[C@@H](O)[C@H](O)[C@@H]2O)[C@@H](N)C[C@@H]1NC(=N)C(=O)O [Kasugamycin hydrochloride] | -0.23
COc1ccc2c3c([nH]c2c1)C(C)=NCC3 [Harmaline] | -8.11
COC(=O)C1=CCCN(C)C1 [Arecoline HBr] | -0.09
Nc1ccncc1 [4-Aminopyridine] | -0.8
COc1cc2c(cc1OC)C1CC(=O)C(CC(C)C)CN1CC2 (stereo not given) [Tetrabenazine (Xenazine)] | -1.18
CN1[C@@H]2C[C@@H](OC(=O)[C@H](CO)c3ccccc3)C[C@H]1[C@@H]1O[C@@H]12 [Scopolamine HBr trihydrate] | 0.18
O=C(O[C@H]1C[N+]2(CCCOc3ccccc3)CCC1CC2)C(O)(c1cccs1)c1cccs1 [Aclidinium Bromide] | 0.94
CC[C@H]1[C@@H]2C[C@H]3[C@@H]4N(C)c5ccccc5[C@]45C[C@@H]([C@@H]2[C@H]5O)N3[C@@H]1O [Ajmaline] | 0.29
CNC1CC(N)C(O)C(OC2OC(CO)C(O)C3OC4(OC(C(N)CO)C(O)C(O)C4O)OC23)C1O (stereo not given) [Hygromycin B] | 0.58
CN1[C@@H]2CC[C@H]1C[C@@H](OC(=O)[C@H](CO)c1ccccc1)C2 [Hyoscyamine] | 0.23
N[C@@H]1C[C@H]1c1ccccc1 [Tranylcypromine (2-PCPA) HCl] | -0.01
C=CN1CCCC1=O.II [Povidone iodine] | 0.2
CC(NC(C)(C)C)C(=O)c1cccc(Cl)c1 (stereo not given) [Amfebutamone (Bupropion) HCl] | 0.11
C#C[C@]1(O)C=C[C@H]2[C@@H]3CCC4=CC(=O)CC[C@@H]4[C@H]3CC[C@@]21CC [Gestodene] | -0.99
Oc1cccc2cccnc12 [8-Hydroxyquinoline] | -0.25
Oc1cc(Cl)ccc1Oc1ccc(Cl)cc1Cl [Triclosan] | -0.09
C[C@@H]1O[C@@H](O[C@H]2C[C@@H](O)[C@]3(CO)[C@H]4[C@H](O)C[C@]5(C)[C@@H](C6=CC(=O)OC6)CC[C@]5(O)[C@@H]4CC[C@]3(O)C2)[C@H](O)[C@H](O)[C@H]1O [Ouabain] | 0.18
O=C(O[C@H]1C[C@H]2CC[C@@H](C1)[N+]21CCCC1)C(O)(c1ccccc1)c1ccccc1 [Trospium chloride] | -0.17
C=C[C@H]1CN2CC[C@H]1C[C@H]2[C@H](O)c1ccnc2ccccc12 [Cinchonidine] | 0.59
